# An excerpt weighted towards active compounds, which were near 11% of everything screened.
# ALOX12 inhib: qHTS Assay for Inhibitors of 12-hLO (12-human lipoxygenase); Potency, µM (series often up to 57.1 µM), without a hit: top-dose activity change, negative = inhibition, usual class: inhibitors; purified 12-hLO, xylenol orange hydroperoxide absorbance; AID 1452, 2008; hit rate 0.12% among 150,000; further: potency means the concentration at half of the fitted maximal effect; nearly all actives have a fitted effect of over 55% in size
# Target sequence (P18054 whole entry, looked up): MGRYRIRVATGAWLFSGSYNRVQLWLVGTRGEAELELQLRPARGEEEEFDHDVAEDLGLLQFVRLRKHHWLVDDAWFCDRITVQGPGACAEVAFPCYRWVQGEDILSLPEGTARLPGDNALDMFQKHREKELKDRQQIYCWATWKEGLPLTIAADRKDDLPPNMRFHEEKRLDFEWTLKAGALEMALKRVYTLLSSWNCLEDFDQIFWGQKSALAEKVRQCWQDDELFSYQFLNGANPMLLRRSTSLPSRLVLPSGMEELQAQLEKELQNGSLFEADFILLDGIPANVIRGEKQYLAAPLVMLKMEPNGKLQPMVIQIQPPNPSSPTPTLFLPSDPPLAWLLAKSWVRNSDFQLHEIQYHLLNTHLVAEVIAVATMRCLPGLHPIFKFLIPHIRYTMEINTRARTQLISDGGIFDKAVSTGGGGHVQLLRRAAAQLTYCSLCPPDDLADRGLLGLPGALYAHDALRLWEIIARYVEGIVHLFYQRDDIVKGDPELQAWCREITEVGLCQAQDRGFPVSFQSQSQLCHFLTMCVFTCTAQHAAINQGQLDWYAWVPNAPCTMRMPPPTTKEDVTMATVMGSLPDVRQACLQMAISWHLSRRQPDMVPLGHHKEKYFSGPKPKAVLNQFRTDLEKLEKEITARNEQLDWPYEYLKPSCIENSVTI
#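 Hydroperoxide output read as Fe(III)-xylenol orange absorbance, 573-to-405 nm ratio, after 30 min reaction with 40 uM arachidonic acid. Enzyme: 150 nM purified human 12hLO, 15 min compound preincubation; 25 mM Hepes pH 7.0, room temperature.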
# IMPase cell inh: qHTS Assay for Identifying the Cell-Membrane Permeable IMPase Inhibitors; Inositol monophosphatase 1 (Rattus norvegicus), P97697; CHO-M1 cells, IP1 accumulation, HTRF TR-FRET ratio; inhibition (IP1 accumulation), % at 46.1 µM; 120,000 tested, under 10 active; AID 901, 2007; active means well fitted curve in the direction sought with a large enough effect in the signal ratio, not every such curve was filed as active; inconclusive means small, poorly fitted or top-dose-only effect, or a change in a side signal; inactive means no such curve, though single readings can be large or run the other way; the % refers to the signal ratio;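 further: cells stimulated with carbachol in lithium chloride buffer; plate controls were DMSO basal wells for no effect and reference inhibitor wells for full effect; higher means more IMPase inhibition seen as more IP1 and lower FRET ratio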
#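 CHO-M1, 2000 cells/well, cultured 16–30 h; cpd up to 46 uM; carbachol (50 uM solution, stimulation buffer w/ 50 mM LiCl, pH 7.4), 30 min 37C; IP-One TR-FRET, 10 min RT; Ex 320/Em 665, 620; Hill-fit AC50.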
# PNC inhibitor: High Content Assay for Compounds that inhibit the Assembly of the Perinucleolar Compartment | PC3M PTB-GFP, PNC prevalence imaging, 16 h; stronger effect = lower value | activity change (PNC), negative = inhibition, % at 10 µM | hit rate 3.1% among 140,000 | AID 2417, 2010;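 active means readout at or below -70, meaning at least 70% loss of cells showing the perinucleolar compartment, a nuclear body marking cancer cells; inconclusive means readout between -30 and a set limit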;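 further: plate controls were DMSO wells for no effect and camptothecin positive control wells for full effect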
#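 Read-out is percentage of cells bearing a perinucleolar compartment, from automated 20x imaging of fixed, Hoechst-stained PC3M PTB-GFP cells. Cells were seeded 4 h, then exposed 16 h to compound (23 nl of library stock) in duplicate plates.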
# IMPase Li inh: qHTS Assay for Identifying the Cell-Membrane Permeable IMPase Inhibitors: Potentiation with Lithium; hit rate 0.35% among 210,000; AID 1457, 2008; Potency, µM (titrated, usually from 59.4 µM), for the others: at the highest dose activity, negative = IMPase inhibition, actives largely listed as inhibitors; CHO-M1 cells, IP1 TR-FRET (IP-One), carbachol + lithium;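 further: IP1 builds up when IMPase is blocked and the TR-FRET signal falls; potency means the concentration at half of the fitted maximal effect; plate controls were basal vehicle for no effect and high inhibitor control for full effect; nearly all actives have a fitted effect of over 50% in size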
#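 Test compounds were applied to CHO-M1 cells previously cultured for 16–30 h at 2000 per well. A small lithium amount accompanied them; after 30 min at 37C, IP1 was quantified by TR-FRET.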
# HPGD block: qHTS Assay for Inhibitors of HPGD (15-Hydroxyprostaglandin Dehydrogenase). 15-hydroxyprostaglandin dehydrogenase [NAD(+)] (Homo sapiens), P15428. purified HPGD, NADH fluorescence kinetic, PGE2 substrate. Potency, µM, inactives show top-dose activity change, negative = inhibition, actives largely listed as inhibitors. hit rate 4.3% among 150,000. AID 894, 2007; active means well fitted inhibition curve with a large enough effect, not every such curve was filed as active; inconclusive means small, poorly fitted or top-dose-only effect, or another doubt; inactive means no such curve, though single readings can be large or run the other way; further: potency means the concentration at half of the fitted maximal effect
#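 NADH formation kinetics: reaction with 30 uM PGE2 and 1 mM NAD+ (final), 20 nM enzyme, Tris-HCl pH 8 with Tween 20, after 15 min compound preincubation at room temperature. Fluorescence change, last versus first of five reads.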
# ALDH1A1 block: qHTS Assay for Inhibitors of Aldehyde Dehydrogenase 1 (ALDH1A1) | Purified ALDH1A1, NADH fluorescence, propionaldehyde substrate | Potency, µM (series often up to 75.3 µM), for the others: top-dose activity, negative = inhibition, most hits filed as inhibitors | hit rate 7.3% among 220,000 | AID 1030, 2008; active means well fitted inhibition curve with a large enough effect, not every such curve was filed as active; inconclusive means small, poorly fitted or top-dose-only effect, or another doubt; inactive means no such curve, though single readings can be large or run the other way;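 further: potency means the concentration at half of the fitted maximal effect; plate controls were no enzyme wells and a reference inhibitor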
# Numbers without * were called inactive; u = inconclusive; x = no result given; ! = not confirmed by another sample; [ ] = dose if it differs, or a comment. Unless noted, the call rests on the fitted dose curve; in most records, active means well fitted curve in the direction sought with a large enough effect; inconclusive means small, poorly fitted or top-dose-only effect, or another doubt; inactive means no such curve, though single readings can be large; an effect the other way counts as inactive or inconclusive. Unless noted, on the % scale 0 is the no-effect control and ±100 the full control effect.
SMILES,ALOX12 inhib,IMPase cell inh,PNC inhibitor,IMPase Li inh,HPGD block,ALDH1A1 block
COc1ccc(OC)c(N/C=C2/CCCCC2=O)c1,-4%,18,17,27%[38.3 µM],18µM*,u
Clc1ccccc1-c1nc(NCc2cccnc2)c2ccccc2n1,x,x,x,-3%,x,u
CNC(=O)c1nnsc1S(=O)c1ccc(Cl)cc1 (stereo not drawn),x,x,x,24%,x,22µM*
CC(=O)c1ccc(OC2C=CC(c3ccc(Cl)cc3)OC2CO)cc1 (stereo not drawn),x,x,x,x,x,1%[13.5 µM]
COc1ccc(Cl)cc1S(=O)(=O)N1CCN=C1C,-3%,-2,39,-4%[38.3 µM],-3%,15%
O=C1/C(=C/c2ccco2)CCc2ccccc21,-9%,x,-17,7%,-7%,28µM*
CCN(CC)c1ccc(NC(=O)CN2CCN(CC(=O)Nc3ccc(F)cc3)CC2)cc1,-1%,7,9,24%[38.3 µM],1%,-6%
CCCCCCC[N+](CC)(CC)CCCCc1ccc(Cl)cc1,4%[25.6 µM],9[20.6 µM],x,16%,-1%,18%[20.9 µM]
Cc1ccc(NC2=NCC(=O)N2CCc2ccccc2)cc1C,-5%,16,-9,1%,-12%,4%
CC(C)C1S/C(=N/N=C/c2ccco2)NC1=O (stereo not drawn),-16%,4,16,6%[38.3 µM],13µM*,x
Cc1ccc(C(=O)NCCSc2snnc2C)cc1,-4%,7[1.84 µM],34,18%[38.3 µM],-22%,u
O=c1c2ccccc2nc(SCc2nnc(-c3ccccc3Br)o2)n1-c1ccccc1,-6%,14,11,5%,-6%,2%
CCOC(=O)c1cc(-c2ccc(/C=C3/C(=O)NC(=O)C(C#N)=C3C)o2)ccc1Cl,-20%,-5,-13,-20%[38.3 µM],22µM*,8.9µM*
Clc1cc(Cl)cc(C2=N[C@@H](Cc3ccccc3)CO2)c1,-1%[0.00818 µM],x,x,2%,-2%,-6%
Cc1cccc(C(=O)NNC(=O)c2ccc(Br)cc2)c1,x,x,x,-8%,x,9%
CCOC(=O)Nc1nc(-c2ccccc2)c(C)s1,-3%[11.4 µM],x,x,1%,-20%,u
CCN(CC)C(=O)CSc1nc(C)cc(-c2cccs2)c1C#N,0%,-15,u,-26%[38.3 µM],-28%,13µM*
C(=C\c1ccccc1)/CSc1nnc(-c2ccncc2)n1Cc1ccco1,-17%,5,27,14%[38.3 µM],-19%,u
Cc1c(Cl)cnc(NC(=O)COC(=O)C(NC(=O)c2ccco2)C(C)C)c1Cl (stereo not drawn),-9%,-15,4,2%[38.3 µM],-8%,11µM*
CCC1CCCCN1C(=O)CSc1nc(N)cc(N)n1 (stereo not drawn),x,x,x,0%,x,8.9µM*
CCc1nc2c(nnn2Cc2ccc(F)cc2)c(=O)[nH]1,6%,2,u,30%[38.3 µM],14µM*,-8%
CC(C)Cn1c(CN(C)Cc2ccccc2)nc2c1c(=O)n(C)c(=O)n2C,-2%,1,u,27%[38.3 µM],3%,3%
Cc1ccccc1-c1nc(N(C)C)c2ccccc2n1,x,x,x,6%,x,7%
COC(=O)N1C2CC3(C)CC(=O)CC1(C)C3c1ccccc12 (stereo not drawn),0%[11.4 µM],x,x,-8%,-4%,10%[13.5 µM]
CC(C)(C)c1ccc(-c2nn(CCC#N)cc2/C=N/O)cc1,x,x,x,-9%,x,1%
SMILES,ALOX12 inhib,IMPase cell inh,PNC inhibitor,IMPase Li inh,HPGD block,ALDH1A1 block
CC1(C)CC(=O)C(C=Nc2ccc3c(c2)OCO3)=C(O)C1,-10%,-17,u,18%[38.3 µM],-23%,13µM*
CCOC(=O)C1CCN(C(=O)CSc2ccc(Br)cc2)CC1,x,x,x,2%,x,32µM*
Cn1cccc1C(=O)NC(=O)CSc1cccc[n+]1[O-],-5%,-5,-95*,-1%[38.3 µM],-28%,u
O=C1NC(=NCc2ccccc2)S/C1=C\c1ccccc1,-3%,1,-27,17%,u,3%
N#CCCN(Cc1ccccc1)C(=S)NC(=O)c1ccccc1,1%,0,53,-14%,-25%,14µM*
O=[N+]([O-])c1ccc(O)c(/C=N/n2cnc3ccccc32)c1,-4%,9,-18,12%,14µM*,u
COc1ccc(NC(=O)c2ccc3c(SCC(=O)O)c4c(nc3c2)CCCC4)c(OC)c1,x,x,x,-7%,x,7.9µM*
N#CC(C#N)=C(N)/C(C#N)=C/c1ccc2[nH]ccc2c1,x,x,x,-23%,x,13µM*
CCOc1ccccc1Nc1nnc(SCC(=O)Nc2nc(-c3ccc(OC)cc3)cs2)s1,x,x,x,-18%,x,25µM*
Cc1ccc(S(=O)(=O)NC(C)(C)CSc2nnc(Nc3ccccc3)s2)cc1,-11%,7,u,13%[38.3 µM],-10%,20µM*
CC(=O)N1[C@H](Cc2ccccc2)C=C[C@]1(C)C(=O)NCc1ccc(C)o1,-2%,x,25,2%,22µM*!,8%
O=C(O)[C@@H]1CS[C@@]2(CCCN(Cc3ccccc3)C2)N1,2%[11.4 µM],x,x,5%,1%,-9%[13.5 µM]
Cc1ccc(S(=O)(=O)Nc2cc(NC(=O)CN3CCOCC3)ccc2Cl)cc1,-5%,8,u,21%[38.3 µM],-11%,18µM*
COC(=O)c1sccc1NC(=S)N1CCC(C(N)=O)CC1,x,x,x,-6%,x,-2%
COc1ccccc1NC(=O)CCSCCC(=O)Nc1ccccc1OC,-3%,x,-8,-1%,-16%,14µM*
CN1CCc2c(n(CC(O)CN3C(=O)c4ccccc4S3(=O)=O)c3ccccc23)C1=O (stereo not drawn),2%,u,-3,-3%,-1%,10µM*
CC(C)C[C@H](NC(=O)[C@@H](O)[C@@H](N)Cc1ccccc1)C(=O)O,3%,-7,x,x,x,x
Cc1c(NC2=C(Cl)C(=O)N(c3ccccc3Cl)C2=O)c(=O)n(-c2ccccc2)n1C,-10%,x,17,-7%,-8%,35µM*
C=C(C)C(=O)OCC1CN2C(CCC(C)C2c2ccc(Br)cc2)C(=O)O1 (stereo not drawn),x,x,x,x,x,0%[13.5 µM]
Clc1ccc2nc(SCc3nnc(-c4ccccc4)o3)[nH]c2c1,-11%,-6,-27,-20%[38.3 µM],18µM*,11µM*
O=C(NCc1ccco1)Nc1ccc(Br)cc1,-8%,2,10,-6%[38.3 µM],-8%,3%
Cc1ccccc1N(CC(=O)Nc1ccccc1C(=O)NCc1ccco1)S(=O)(=O)c1ccccc1,-5%,1,68,6%,-14%,u
